High-throughput results (PubChem)
Rows were chosen to be rich in hits. Some 2.9% of all compounds tested hit in one or more screens of this group.
DRD3 antagonist – D3 dopamine receptor (human) antagonism | P35462 | D3R cells, DiscoveRx beta-arrestin luminescence, antagonist mode; active compounds read low | max response, negative = inhibition, % | 360,000 compounds, 2.5% hits; in the data active = max response below about -50%; inconclusive = no clear call, values can overlap the other calls
Target sequence (P35462 whole entry, looked up): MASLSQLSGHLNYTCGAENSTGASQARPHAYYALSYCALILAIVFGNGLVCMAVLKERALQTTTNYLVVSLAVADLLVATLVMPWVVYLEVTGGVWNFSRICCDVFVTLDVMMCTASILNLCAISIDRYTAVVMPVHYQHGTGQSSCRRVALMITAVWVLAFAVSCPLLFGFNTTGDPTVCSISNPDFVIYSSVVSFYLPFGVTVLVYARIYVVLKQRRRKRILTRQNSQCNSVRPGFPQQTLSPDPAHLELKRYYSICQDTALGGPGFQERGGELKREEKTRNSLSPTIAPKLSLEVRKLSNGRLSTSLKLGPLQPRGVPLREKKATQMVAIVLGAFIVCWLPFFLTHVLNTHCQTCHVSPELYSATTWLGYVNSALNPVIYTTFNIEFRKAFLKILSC
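Cells expressing the human receptor were seeded at 1500 cells/well, incubated overnight at 37 degrees C in 5% CO2, then exposed to library compounds with dopamine controls for 90 minutes at 37 degrees C before luminescent detection.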
D3 ag – agonists of human D3 dopamine receptor; D3R DiscoveRx beta-arrestin cells, luminescence, 90 min; max activation, %; 410,000 compounds, 0.58% hits; AID 652048; in the data active = max activation above about 30%
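Cells at 1500/well, incubated overnight, then treated with pinned compounds (dopamine as control) for 90 min at 37 degrees C. DiscoveRx reagent added for 30 - 60 minutes at room temperature; luminescence read.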
Integrin act MD – integrin-mediated muscular dystrophy alleviation activation; Potency, µM (series often up to 38.3 µM), usual class: activators; 350,000 compounds, 0.064% hits; AID 624291; alpha7betagal myoblasts, beta-gal FDG fluorescence, 48 h; active = well fitted activation curve with a large enough effect; inconclusive = small, poorly fitted or top-dose-only effect; inactive = no such curve, though single readings can be large or run the other way; also: nearly all actives have a fitted effect of over 60% in size
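Alpha7betagal+/- myoblasts (passage 13) were plated 16-24 hr, then exposed to compounds (1:260 dilution of DMSO stock) for 48 hours at 37C. After MPER lysis, β-galactosidase reporter activity was read as FDG fluorescence (ex 480/em 540) after 30 minutes.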
Large screens that a line does not name were inactive; ! = not confirmed by another sample.

CCc1noc(C)c1C(=O)OCC(=O)Nc1cccc(C)c1	none
COc1ccc(C(CNC(=O)CCNS(=O)(=O)c2ccc(Br)cc2)N2CCOCC2)cc1 (stereo not given)	none
OC(c1ccccc1)(c1ccccc1)C1CCN(CCCOc2ccc(F)cc2)CC1	DRD3 antagonist -95.2 (no result: Integrin act MD)
C=CCSc1nc(N)c2c3c(sc2n1)CN(C)CC3	Integrin act MD inconclusive
CCOc1ccccc1NC(=O)CSCC(=O)Nc1ccccc1	none
OC(c1ccccc1)(c1ccccc1)C1CCN(CCCOc2ccccc2Cl)CC1	DRD3 antagonist -79.7 (no result: Integrin act MD)
CCCn1nc(C(=O)Nc2nc3ccccc3[nH]2)c2ccccc2c1=O	none
CCCN(CCC)c1nc(-c2ccccn2)nc2ccccc12	DRD3 antagonist inconclusive
COc1ccc(-c2nc(CS(=O)(=O)CC(=O)Nc3cccc(C(C)=O)c3)c(C)o2)cc1	none
O=c1[nH][nH]c(C(F)(F)F)c1C=Nc1ccccc1	DRD3 antagonist -54
CC1Nc2ncnc(N3CCN(c4ccccc4)CC3)c2N(Cc2ccc(Cl)cc2)C1=O (stereo not given)	DRD3 antagonist -166
O=C1CC(NS(=O)(=O)c2cccnc2)CN1c1ccc(Cl)cc1 (stereo not given)	none
COc1ccc(NC(=S)N(CCCN2CCCC(C)C2)Cc2cccs2)cc1 (stereo not given)	DRD3 antagonist -82
CCOc1nc(NCCc2ccc(OC)c(OC)c2)nc(NC(C)(C)CO)n1	DRD3 antagonist -61.8
CCOCCCn1c(SCc2ccccc2)nnc1-c1ccncc1	none
CCOC(=O)C1CCN(Cc2oc(CO)cc(=O)c2O)CC1	none
O=C1CC(c2nc3ccccc3[nH]2)CN1c1cccc(C(F)(F)F)c1 (stereo not given)	none
O=C(CSc1nc2cc(Cl)ccc2s1)NC1CCCc2ccccc21 (stereo not given)	D3 ag 33
Cc1cc(C(F)F)n2ncc(C(=O)NCc3ccc(F)cc3)c2n1	none
O=C(Nc1ccccc1N1CCCC1)C1CCN(C(=O)c2ccc(Cl)cc2)CC1	none
COc1cc(/C=c2\sc3n(c2=O)C(c2ccccc2)C(c2ccccc2)=NN=3)ccc1O (stereo not given)	DRD3 antagonist -76
O=S(=O)(Nc1cc(Sc2ncn[nH]2)c(O)c2ccccc12)c1ccccc1	DRD3 antagonist -100
CCc1c(C)nc2ncnn2c1Nc1ccc(C#N)c(Cl)c1	none
S=c1[nH]nc(-c2cc(-c3ccccc3)n[nH]2)n1/N=C/c1ccccc1	none
Cc1ccc(-n2ncc3c(SCc4ccccc4)ncnc32)cc1	none
CCOc1ccccc1NC(=O)C(=O)NCC1CCCN1CC (stereo not given)	none
CCOC(=O)Cn1c(=O)oc2cc(S(=O)(=O)N3CCN(c4ccccc4OC)CC3)ccc21	none (no result: DRD3 antagonist, Integrin act MD)
CCCCOc1ccc(C(=O)N/C(=C\c2cccc([N+](=O)[O-])c2)C(=O)OCc2ccco2)cc1	none
O=C(CCN1C(=O)/C(=C/c2ccc(Cl)cc2)SC1=S)Nc1cccc(C(=O)O)c1	none
Cc1ccnc(NC(=O)CCc2c(C)nc3ncnn3c2C)c1	none
COc1ccc(/C=C2/CCc3ccccc3C2=O)cc1CN1CCOCC1	none
CC(C)(C)c1ccc(C(=O)N2CCN(C(=O)C3CCCCC3)CC2)cc1	none
CCC(=O)Nc1ccc(OCC2CCCO2)cc1 (stereo not given)	Integrin act MD inconclusive
COc1ccc(C[C@H]2CN3C(=NC[C@@H]3Cc3ccc(O)cc3)N2CCNC(=O)c2ccc(C)c(Br)c2)cc1	DRD3 antagonist -98
CCN(CC)CCOC(=O)c1ccc(NC(=O)c2nn(C)c3c2COc2ccccc2-3)cc1	none (no result: DRD3 antagonist, Integrin act MD)
Cc1cc(/C=N/NC(N)=S)c(C)n1-c1ccc(Cl)c(Cl)c1	DRD3 antagonist inconclusive
COc1ccc(C(=O)NN2CCOCC2)cc1	none
Cc1cc(C)cc(N=Cc2[nH]c3ccc(Br)c(Cl)c3c2O)c1	DRD3 antagonist inconclusive
O=S(=O)(c1ccc(Cl)cc1)N1CCCCCC1	none
COc1ccc(NC(=S)N(CCN(C)C)Cc2cccs2)cc1	none
Cc1cc(S(=O)(=O)N2CCCC(N3CCOCC3)C2)c(C)cc1Cl (stereo not given)	none
CC(C)C1C(=O)N(Cc2cn(CC3CCCCC3)nn2)CCS(=O)(=O)N1Cc1ccc(-c2ccc(F)nc2)cc1 (stereo not given)	none
COc1ccc(N2C(=O)C3ON(C4SC(=S)N(C)C4(C)C)C(c4ccc(Cl)cc4)C3C2=O)cc1 (stereo not given)	none
COc1cccc(NC(=O)C(=O)N/N=C/c2cc(C)n(-c3ccc(Cl)c(Cl)c3)c2C)c1	DRD3 antagonist -94
CCOC(=O)C1CCN(Cc2cn[nH]c2-c2ccc(C)cc2)CC1	none
S=C(NC1CC1)SCc1ccco1	none
CC(C)CC1Nc2ncnc(N3CCN(c4ccccc4)CC3)c2N(Cc2ccccc2)C1=O (stereo not given)	DRD3 antagonist -78!
Cc1cc(C)c2c(CN3CCN(C/C=C/c4ccccc4)CC3)cc(=O)oc2c1	DRD3 antagonist -64
Clc1ccc(OCCCn2ccnc2)c(Br)c1	none
Cc1ccc2nc(NC(=O)c3ccc(S(=O)(=O)N4CCCc5ccccc54)cc3)sc2c1	none
CCC(=O)Nc1cc(C(=O)NCC2CCCN2CC)c(OC)cc1N(C)C (stereo not given)	DRD3 antagonist -91.3
CC1(C)Nc2ccc(O)cc2-c2c1ssc2=S	none
Cc1ccc(OCC(=O)Nc2ccc3c(c2)nc(CCN2CCC(C)CC2)n3C)cc1	DRD3 antagonist -54.2
Cc1ccc(C(O)c2ncc(-c3ccc4ccccc4c3)[nH]2)cc1 (stereo not given)	none (no result: Integrin act MD)
O=C(NCc1ccccc1)c1ccc(-c2ccccc2C(F)(F)F)o1	DRD3 antagonist -56
O=C(CNS(=O)(=O)c1ccccc1)NCc1ccccn1	DRD3 antagonist -51
O=C(c1ccc(S(=O)(=O)Cc2cc(F)ccc2F)c([N+](=O)[O-])c1)N1CCCC1	none
COc1cccc(C(=O)CN(C(=O)c2ccc(Cl)c(Cl)c2)N2C(=O)c3ccccc3C2=O)c1	none
COc1ccc2c(c1)c1c(c(=O)n(Cc3ccccc3)c(=O)n1CC(=O)NCc1ccc(C)cc1)n2C	none (no result: DRD3 antagonist, Integrin act MD)
COc1ccccc1C(NC(C)=O)c1cc(Cl)c2cccnc2c1O (stereo not given)	DRD3 antagonist -54.3
O=C(CCS(=O)(=O)c1cccc2nonc12)Nc1cccc(F)c1	none (no result: DRD3 antagonist, Integrin act MD)
CCCCNc1c(-c2ccc(Sc3ccc(OC)cc3)cc2)nc2cc(C)ccn12	D3 ag 56
Cc1ccc(N2C(=O)CC3(CC4C=CC3C4)C2=O)cc1 (stereo not given)	none
CNS(=O)(=O)c1ccc(CCC(=O)N2CCN(c3ccccc3OC)CC2)cc1	D3 ag 36.9
COc1ccc(-c2ccc(-c3nc4ccc(C)cn4c3NC3CCCCC3)cc2OC)cc1	D3 ag 55!
CCC(C(=O)NCCc1ccc(C)cc1)n1nc(C)c2c(C)n(-c3ccccc3)nc2c1=O (stereo not given)	DRD3 antagonist -79
CCC1CCc2c(sc(NC(=O)c3cccnc3)c2C(N)=O)C1 (stereo not given)	none
COc1ccc(-c2cc(C(F)(F)F)nc(S(=O)(=O)CCCC(=O)Nc3cc(C)on3)n2)cc1OC	DRD3 antagonist inconclusive
COc1ccc(OC)c(-c2nc(Nc3ccccc3C)sc2CC(=O)O)c1	none (no result: DRD3 antagonist, Integrin act MD)
Cc1[nH]n(C(N)=S)c(=O)c1N=Nc1ccc(S(=O)(=O)N2CCCC2)cc1	DRD3 antagonist -78
CCn1cnc2cc(NC(=O)c3ccco3)ccc21	none
CCCCNc1cc(NC(C)=O)cc2cc(OC)c(OC)cc12	DRD3 antagonist -74.9, D3 ag 53.3
C=CCn1c(N)c(C(=O)N2CCN(C)CC2)sc1=S	DRD3 antagonist -54.0
Cc1cccc(NC(=O)CNC(=O)c2ccccc2Cl)n1	Integrin act MD inconclusive
COc1ccccc1N1CCN(Cc2cc(=O)n3ccsc3n2)CC1	none
CN1CC(=O)NC1=NC(=O)c1cc(F)c(F)cc1Cl	DRD3 antagonist inconclusive
